Results filed as inconclusive are left out. Values without a mark were called inactive. Calls of active or inactive are those of the source. Calls follow the shape of the dose curve; as a rule, active = well fitted inhibition curve with a large enough effect; inconclusive = small, poorly fitted or top-dose-only effect; inactive = flat fitted curve, though single readings scatter.
Each compound was assayed against Lysine-specific demethylase 5B (Homo sapiens) (UniProt Q9UGL1) (assay: Optimization screen for KDM5B Histone Demethylases FDH coupled qHTS against the LOPAC library (AID 1347166; also: 0% is about no effect)). Details: KDM5B demethylation, FDH-coupled NADH fluorescence (FDH is formaldehyde dehydrogenase); series mostly up to 57.5 µM; activity, negative = inhibition: at the top concentration.
Lysine-specific demethylase 5B (Homo sapiens), sequence (Q9UGL1 whole entry, looked up): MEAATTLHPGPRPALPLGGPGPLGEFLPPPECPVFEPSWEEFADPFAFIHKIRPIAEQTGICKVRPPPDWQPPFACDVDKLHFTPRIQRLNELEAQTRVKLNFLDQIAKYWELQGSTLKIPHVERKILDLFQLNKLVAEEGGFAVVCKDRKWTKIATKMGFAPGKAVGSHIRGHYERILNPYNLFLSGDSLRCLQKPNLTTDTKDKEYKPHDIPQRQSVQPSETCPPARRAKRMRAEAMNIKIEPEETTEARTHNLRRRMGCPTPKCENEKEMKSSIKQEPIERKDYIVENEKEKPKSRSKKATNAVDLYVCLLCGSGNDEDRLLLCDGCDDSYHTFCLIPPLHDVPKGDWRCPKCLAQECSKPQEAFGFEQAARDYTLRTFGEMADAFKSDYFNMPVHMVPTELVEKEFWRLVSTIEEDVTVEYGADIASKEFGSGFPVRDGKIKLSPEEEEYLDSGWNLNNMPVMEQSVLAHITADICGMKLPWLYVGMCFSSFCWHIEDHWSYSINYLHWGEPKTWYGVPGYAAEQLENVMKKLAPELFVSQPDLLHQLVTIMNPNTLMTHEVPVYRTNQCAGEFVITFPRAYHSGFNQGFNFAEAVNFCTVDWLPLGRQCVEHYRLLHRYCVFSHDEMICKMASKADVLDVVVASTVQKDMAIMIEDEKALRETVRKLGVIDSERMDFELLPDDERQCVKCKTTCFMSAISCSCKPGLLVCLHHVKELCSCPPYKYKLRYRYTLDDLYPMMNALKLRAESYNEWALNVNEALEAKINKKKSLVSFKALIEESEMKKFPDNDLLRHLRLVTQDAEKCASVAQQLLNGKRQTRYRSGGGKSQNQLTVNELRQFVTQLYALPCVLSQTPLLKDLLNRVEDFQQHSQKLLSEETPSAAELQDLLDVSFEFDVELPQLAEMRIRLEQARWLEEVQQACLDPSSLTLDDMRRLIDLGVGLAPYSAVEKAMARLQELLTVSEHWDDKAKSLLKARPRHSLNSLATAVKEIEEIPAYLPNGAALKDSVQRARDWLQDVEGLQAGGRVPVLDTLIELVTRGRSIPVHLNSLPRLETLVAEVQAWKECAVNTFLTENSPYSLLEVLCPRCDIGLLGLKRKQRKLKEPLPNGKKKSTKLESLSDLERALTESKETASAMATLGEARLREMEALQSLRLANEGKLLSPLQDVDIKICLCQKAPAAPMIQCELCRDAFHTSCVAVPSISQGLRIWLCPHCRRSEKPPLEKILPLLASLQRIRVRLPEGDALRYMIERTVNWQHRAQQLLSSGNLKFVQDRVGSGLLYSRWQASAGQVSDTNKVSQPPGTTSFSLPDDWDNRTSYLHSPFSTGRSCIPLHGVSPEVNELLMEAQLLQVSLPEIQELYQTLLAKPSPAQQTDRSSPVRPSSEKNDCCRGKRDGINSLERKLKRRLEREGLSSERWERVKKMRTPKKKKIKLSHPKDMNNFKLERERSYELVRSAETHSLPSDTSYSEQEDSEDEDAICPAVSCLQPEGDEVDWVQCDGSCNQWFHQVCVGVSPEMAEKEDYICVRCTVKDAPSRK
How it was run: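 KDM5BDeltaAP (200nM final) preincubated 10 min with compound, then 12.5uM H3K4Me3, 25uM a-ketoglutarate, ascorbate, Fe(II), NAD+ and FDH added; 50mM HEPES pH 7.5, 0.01% Tween-20. NADH fluorescence (340/450 nm) change over 30 min, room temperature.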

Row | SMILES | activity, negative = inhibition [%] | outcome
1 | CC(=O)O[C@]1(C(C)=O)CC[C@H]2[C@@H]3C=C(Cl)C4=CC(=O)[C@@H]5C[C@@H]5[C@]4(C)[C@H]3CC[C@@]21C | -11.8 | 
2 | Clc1ccc(Cn2c(CN3CCCC3)nc3ccccc32)cc1 | -3.77 | 
3 | Cc1cccc(C)c1OCC(C)N (stereo unspecified) | -8.36 | 
4 | CCCNC(=O)NS(=O)(=O)c1ccc(Cl)cc1 | 16.9 | 
5 | NCCS | -22.5 | 
6 | CN(C)CCC(c1ccccc1)c1ccccn1 (stereo unspecified) | -7.92 | 
7 | CCN(CC)C(=O)c1ccc(O)c(OC)c1 | -2.84 | 
8 | CCCCC1C(=O)N(c2ccccc2)N(c2ccccc2)C1=O | -10.5 | 
9 | COc1ccc(Cc2nccc3cc(OC)c(OC)cc23)cc1OC | -5.44 | 
10 | COc1cccc(-c2cc(=O)c3ccccc3o2)c1N | -11.8 | 
11 | CCN(CC)CCOC(=O)c1ccc(N)cc1 | -11.9 | 
12 | CC(=O)CCCCn1c(=O)c2c(ncn2C)n(C)c1=O | -9.02 | 
13 | C[N+](C)(C)CCCCCC[N+](C)(C)C |  | inactive
14 | COc1ccccc1N1CCN(CCCNc2cc(=O)n(C)c(=O)n2C)CC1 | -10.3 | 
15 | CCN(CC)CCNC(=O)c1ccc(N)cc1 | -4.77 | 
16 | O=C1NC(=O)C(c2ccccc2)(c2ccccc2)N1 |  | inactive
17 | CC(=O)c1ccc(S(=O)(=O)NC(=O)NC2CCCCC2)cc1 | -1.1 | 
18 | CCCCCN(C)CCC(O)(P(=O)(O)O)P(=O)(O)O | -9.85 | 
19 | O=C1NCC2(CCN(CCc3ccccc3)CC2)O1 | -4.69 | 
20 | NC(N)=Nc1nc(CSCC/C(N)=N/S(N)(=O)=O)cs1 | -5.78 | 
21 | CC(C)(C)c1ccc(C(O)CCCN2CCC(C(O)(c3ccccc3)c3ccccc3)CC2)cc1 (stereo unspecified) | -7.6 | 

— PubChem BioAssay (NCATS)
